Vif-A3G inh – Vif-A3G binding inhibition. Potency, µM (highest dose often 46.1 µM), inactives show at the top dose activity, negative = active, actives largely listed as inhibitors. 410,000 compounds, 0.076% hits. Q9HC16. HeLa A3G-eYFP + Vif (tagged APOBEC3G with the HIV-1 protein that degrades it), YFP fluorescence, overnight; note: potency is the fitted concentration of half-maximal effect; % is set by controls: 0 for no effect and ±100 for the full control effect; nearly all actives have a fitted effect of over 60% in size
Target sequence (Q9HC16 whole entry, looked up): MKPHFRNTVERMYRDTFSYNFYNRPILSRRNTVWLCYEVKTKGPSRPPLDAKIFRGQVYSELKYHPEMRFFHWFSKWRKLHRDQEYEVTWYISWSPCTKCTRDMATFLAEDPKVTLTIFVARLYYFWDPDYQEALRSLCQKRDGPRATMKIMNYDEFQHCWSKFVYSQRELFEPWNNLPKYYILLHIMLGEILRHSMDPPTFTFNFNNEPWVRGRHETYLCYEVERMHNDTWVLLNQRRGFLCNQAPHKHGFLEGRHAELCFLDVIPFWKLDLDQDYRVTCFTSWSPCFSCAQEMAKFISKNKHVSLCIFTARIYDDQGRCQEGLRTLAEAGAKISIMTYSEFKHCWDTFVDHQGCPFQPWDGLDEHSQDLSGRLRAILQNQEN
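Read-out is eYFP fluorescence (Ex 488/Em 500-530) from Vif-expressing HeLa A3G-eYFP cells; more signal means A3G escaped Vif-mediated degradation. Cells plated overnight, compound pinned in, incubated overnight at 37 deg C.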
IDH1 R132H inh – human IDH1 R132H inhibition | IDH1-R132H enzyme, NADPH consumption, diaphorase/resazurin fluorescence | 390,000 compounds, 0.093% hits | O75874 | Potency, µM (series often up to 76.6 µM), inactives show top-dose activity change, negative = inhibition, most hits filed as inhibitors; note: potency is the fitted concentration of half-maximal effect; % is set by controls: 0 for no effect and ±100 for the full control effect; nearly all actives have a fitted effect of over 65% in size
Target sequence (O75874 whole entry R132H, stated change not applied): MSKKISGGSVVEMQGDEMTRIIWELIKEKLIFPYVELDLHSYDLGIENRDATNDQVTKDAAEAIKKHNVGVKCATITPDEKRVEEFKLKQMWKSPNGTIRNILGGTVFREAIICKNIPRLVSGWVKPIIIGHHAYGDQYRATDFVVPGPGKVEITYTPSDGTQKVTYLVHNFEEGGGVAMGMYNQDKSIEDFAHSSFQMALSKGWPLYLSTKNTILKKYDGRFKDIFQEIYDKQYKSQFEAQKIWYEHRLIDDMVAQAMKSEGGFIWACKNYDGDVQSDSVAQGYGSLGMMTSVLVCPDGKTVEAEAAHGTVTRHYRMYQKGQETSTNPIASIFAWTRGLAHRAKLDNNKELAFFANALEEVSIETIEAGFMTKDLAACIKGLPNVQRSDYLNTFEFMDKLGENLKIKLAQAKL
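IDH1-R132H (0.5 ug/mL) preincubated 30 min with compound, then NADPH (0.016 mM) and alpha-KG (2 mM) added; 80 min at RT, pH 7.5. Remaining NADPH coupled via diaphorase/resazurin to fluorescence (540/590 nm); concentration-response curves normalized to no-enzyme control.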
PTHR1 agonist – PTHR1 (human) receptor agonism; Q03431; HEK293 GP2 PTHR1 cells, GloSensor cAMP luminescence, 1 h; Potency, µM (series often up to 115 µM), inactives show top-dose activation, actives largely listed as activators; 410,000 compounds, 0.075% hits; note: potency is the fitted concentration of half-maximal effect; nearly all actives have a fitted effect of over 55% in size
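HEK-293-derived GP2 cells expressing PTHR1 and a GloSensor cAMP reporter, 3,000/well, plated overnight, given luciferin plus IBMX (each 0.5 mM as added) for 1 h at 37 °C, then compound for 1 h at 37 °C. Luminescence was read after 15 min at room temperature.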
LDHA inh – blocks human lactate dehydrogenase A; P00338; purified LDHA, NADH/diaphorase-resazurin fluorescence; active compounds read low; activity change, % (values are at about 110 or 230 µM); 480,000 compounds, 0.15% hits; AID 1347041; in the data active = activity change below about -30%; inconclusive = mostly about -25% to -30%;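 note: plate controls were DMSO wells for no effect and wells without enzyme for full effect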
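LDH5 2 nM; NADH 0.06 mM, pyruvate 0.2 mM; 200 mM Tris pH 7.4, EDTA, Tween-20; 5 min RT. Detection: diaphorase 0.133 mg/mL + resazurin 37 µM, fluorescence ex540/em590 at 0 and 20 min; normalized to enzyme-free and DMSO wells.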
PINK1 modulator – PINK1 expression modulation | 410,000 compounds, 0.2% hits | Potency, µM (titrated, usually from 76.6 µM), without a hit: top-dose activation (PINK1 increase), actives largely listed as activators | PINK1 immunofluorescence, high-content cytometry, 24 h; active = well fitted activation curve with a large enough effect; inconclusive = small, poorly fitted or top-dose-only effect; cell line not stated here; note: potency is the fitted concentration of half-maximal effect; % of control where 0% means no effect; nearly all actives have a fitted effect of over 65% in size
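A stable cell line was treated with compounds at 5 concentrations for 24 hours, with CCCP as control. PINK1 levels and mitochondrial localization were measured by immunofluorescence with mitochondrial, cell and nuclear markers after fixation, read by laser-scanning cytometry.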
Vif-A3F inh – inhibitors of Vif-A3F interaction; 390,000 compounds, 0.2% hits; HeLa A3F-eYFP + Vif (tagged APOBEC3F with the HIV-1 protein that degrades it), YFP fluorescence increase; Potency, µM (titrated, usually from 46.1 µM), inactives show at the highest dose activity, negative = active; AID 602313; note: potency is the fitted concentration of half-maximal effect; % of control where 0% means no effect; nearly all actives have a fitted effect of over 65% in size
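Fluorescence increase (Ex 488/Em 500-530) after overnight compound treatment at 37 deg C flags inhibition of Vif-driven A3F-eYFP loss in stable HeLa A3F-eYFP/Vif cells seeded overnight beforehand.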
* marks the source's active call; other numbers are inactive results; i = inactive; u = inconclusive; x = no result given; [ ] = remark or other dose. Hits are enriched below; roughly 0.59% of the tested compounds scored in any of these assays. Unless noted, calls come from the whole dose curve; as a rule, active = well fitted curve in the direction sought with a large enough effect; inconclusive = small, poorly fitted or top-dose-only effect, or another doubt; inactive = no such curve, though single readings can be large; an effect the other way counts as inactive or inconclusive.

SMILES	Vif-A3G inh	IDH1 R132H inh	PTHR1 agonist	LDHA inh	PINK1 modulator	Vif-A3F inh
COc1cc(OC)c(-c2c3cc(O)c(=O)cc-3oc3cc(O)c(O)cc23)cc1OC	6.7%	11.7µM*	-2.7%	30.2	7.0%	u
COc1ccc(C(=O)/C=C/Nc2ccc([N+](=O)[O-])cc2C)c(OC)c1	-2.8%	4.7%	-9.9%[57.5 µM]	2.7	u	22.4µM*
CCN(CC(=O)Nc1ccc(NC(C)=O)cc1)CC(=O)Nc1cccc(Cl)c1	-0.1%	3.2%	-4.2%	-8.4	-2.1%	0.7%
O=C(Cc1ccccc1F)NC1CCN(C2CC2)C1 (stereo not drawn)	x	x	x	-5.6	x	x
CC(C)(C)Cc1c(-c2ccc(Cl)cc2)nc2ccc(Br)cn12	0.0%	0.0%	-87.6%	2.4	31.6µM*	u
O=C(C[n+]1cc(Br)cc2ccccc21)c1ccc(Cl)cc1	-23.6%	17.9%	i	-6.5	14.1µM*	u
N#Cc1cc(C(=O)c2cc(F)ccc2O)cn(C2CCCCC2)c1=O	x	x	x	0.8	x	x
CC(C)(CNC(=O)c1cc(-c2ccc3c(c2)CCCC3)on1)N1CCOCC1	x	x	x	8.1	x	x
COc1ccccc1Cc1c(-c2ccc(OC)c(OC)c2)nc2ccc(Br)cn12	-12.2%	x	-15.1%	-2.2	14.1µM*	x
Cc1ccc(C(=O)O)cc1NC(=O)c1cccc(C(=O)Nc2cc(C(=O)O)ccc2C)c1	x	x	x	9.1	x	x
CC(OC(=O)Cn1[nH]c(=O)c2ccccc2c1=O)C(=O)Nc1cccc(Cl)c1Cl (stereo not drawn)	x	x	x	-17.0	x	x
Cc1cccc(N(C)C(=O)COC(=O)c2ccc(F)c(Cl)c2)c1	x	x	x	0.2	x	x
O=[N+]([O-])c1cc(S(=O)(=O)Nc2cccc(C(F)(F)F)c2)ccc1-n1nnc2ccccc21	-12.7%	3.0%	-29.1%	-6.0	22.4µM*	-9.0%
C[C@H](NC(=O)[C@@H]1CSC2c3ccccc3C(=O)N21)C(=O)NC1CCCC1 (stereo partly drawn)	5.01µM*	-6.3%	i	-1.4	-0.3%	-6.6%
COc1cc(-c2cc(C(=O)Nc3c(Cl)cc(Cl)cc3Cl)c3ccccc3n2)cc(OC)c1OC	-6.2%	0.9%	i	-5.7	7.9%	-0.5%
CCOc1ccc2nc(NC(=O)c3nc(SC(C)C)ncc3Cl)sc2c1	1.8%	0.0%	-9.3%	-3.7	u	5.01µM*
CCOc1ccc2nc(S(N)(=O)=O)sc2c1	0.0%	0.6%	i	-80.3*	0.7%	1.4%
COc1c(O)cc2oc(-c3ccc(O)cc3)cc(=O)c2c1O	-1.2%	4.0%	-43.1%	1.0	2.6%	-3.4%
O=C(CCS(=O)(=O)c1cc2c3c(c1)CCN3C(=O)CC2)Nc1ccc(F)c(Cl)c1	x	x	x	1.2	x	x
COCCN(CCOC)C(=O)c1cc(-c2cccs2)nc2ccccc12	x	x	x	5.3	x	x
CCC(C)Sc1ccc(-c2nc3ccc(C)cn3c2NCc2ccccc2)cc1OC (stereo not drawn)	-1.0%	6.5%	i	1.2	15.8µM*	-3.3%
CCC[n+]1c(/C=C/c2c(OC)cc(OC)cc2OC)ccc2ccccc21	u	x	x	-3.2	u	x
COC(CN(C)C(=S)NCC(=O)O)OC	x	x	x	-3.5	x	x
COC(=O)c1c(-c2cccnc2)csc1NC(=O)c1ccc2c(c1)OCO2	-20.2%	-4.2%	-9.9%	-4.9	u	10µM*
N#Cc1nc(-c2ccc(COc3ccccc3)o2)oc1NCc1ccccc1	-6.0%	-14.8%	i	-3.3	1.7%	-15.4%
SMILES	Vif-A3G inh	IDH1 R132H inh	PTHR1 agonist	LDHA inh	PINK1 modulator	Vif-A3F inh
COc1ccc(C(=O)c2sc3nc(C)cc(-c4cccs4)c3c2N)cc1	12.6µM*	-3.4%	-27.0%	-2.3	0.5%	22.4µM*
CCOC(=O)c1c(-c2ccc(C)cc2)csc1NC(=O)c1cc(=O)c2cc(C)c(C)cc2o1	-1.2%	10.3%	-14.4%	-2.3	1.7%	1.4%
COc1ccc(C(=O)c2sc(Nc3ccc(F)cc3)nc2N)cc1	x	x	x	-3.4	x	x
CC(c1cccc2ccccc12)N(C(=O)c1cccs1)C1CC1 (stereo not drawn)	x	x	x	1.1	x	x
Cc1ccc(NC(=O)CNCCCN2CCOCC2)cc1S(=O)(=O)N1CCCCC1	0.9%	-9.3%	-22.0%	-33.0*	-1.7%	-0.8%
O=C(Nc1cccc2cccnc12)c1cccc(Cl)c1Cl	x	x	x	0.4	x	x
COc1ccc(C(=O)Nc2ccc(N3CCOCC3)cc2)cc1OC	-2.1%	-1.1%	-19.8%[57.5 µM]	13.3	0.5%[38.3 µM]	-0.9%
CCc1c(C(=O)Nc2scc(-c3cc(C)ccc3C)c2C#N)csc1C	x	x	x	11.7	x	x
COCCN1CCC(OC(C)=O)C(C)C1C (stereo not drawn)	x	x	x	-0.6	x	x
CCOC(=O)c1scc(-c2ccccc2)c1S(=O)(=O)Nc1ccccc1	x	x	x	5.9	x	x
COc1cc(/C=C2\SC(=Nc3ccc(Cl)c(C(=O)O)c3)NC2=O)c(Br)c(Br)c1O	15.8%	16.5%	-5.0%	-32.9*	0.3%	u
N#C/C(=C\Nc1ccc2cn[nH]c2c1)c1nc(-c2ccccc2)cs1	-20.9%	3.1%	i	2.7	2.3%	-27.4%
CC(Nc1oc(-c2ccc(COc3ccccc3)o2)nc1C#N)c1ccccc1 (stereo not drawn)	-15.2%	-12.3%	i	1.1	3.2%	10µM*
CCOC(=O)c1sc(NC(=O)CSc2n[nH]c(-c3ccccc3)n2)c(C#N)c1C	-0.7%	-2.5%	-27.0%	2.6	15.8µM*	-0.9%
Cc1ccc(C(O)c2cc3c(cc2NC(=O)c2ccc(F)cc2)OCCO3)cc1 (stereo not drawn)	x	x	x	1.2	x	x
Cc1ccc(C(=O)Nc2ccc(S(=O)(=O)O)c3cc(S(=O)(=O)O)cc(S(=O)(=O)O)c23)cc1NC(=O)c1cccc(NC(=O)Nc2cccc(C(=O)Nc3cc(C(=O)Nc4ccc(S(=O)(=O)O)c5cc(S(=O)(=O)O)cc(S(=O)(=O)O)c45)ccc3C)c2)c1	6.7%	x	x	-93.6*	-0.1%	x
CCOc1ccc(CNC(=O)c2ccc(-c3nc(CS(=O)(=O)c4ccccc4)c(C)o3)cc2)cc1	-12.9%	18.4%	-0.3%	-35.3*	u	-14.9%
CC(C)(C)C1CCC2(CC1)C(C#N)=C(SCC(=O)Nc1ccccc1)NC(=O)C2C#N (stereo not drawn)	1.8%	-4.9%	-7.0%	-5.2	22.4µM*	-2.4%
Cc1ccccc1C(=O)N1CCCC(c2nc3ccccc3[nH]2)C1 (stereo not drawn)	x	x	x	-3.2	x	x
CN(CC(=O)Nc1ccccc1Cl)C1CCCCC1	2.6%	8.5%	-1.6%	-8.8	6.0%	3.1%
O=C(NC1CCCCC1)C1CCN(S(=O)(=O)c2cccc3nsnc23)CC1	2.6%	-0.2%	-11.0%[57.5 µM]	-2.0	10µM*	-8.3%
Cc1ccc(NC(=O)CSCC(=O)OC(C)C(=O)Nc2ccc(S(N)(=O)=O)cc2)c(C)c1 (stereo not drawn)	3.0%	-9.3%	i	-43.8*	-2.8%	u
CCCC[n+]1c(/C=C/c2c(OC)cc(OC)cc2OC)ccc2ccccc21	u	x	x	-14.1	5.62µM*	x
CCOC(=O)c1c(NC(=O)c2cc(=O)c3c(C)cc(C)cc3o2)sc2c1CCC2	-7.2%	6.9%	i	-0.7	31.6µM*	-6.1%
CC(=O)N(C)C[C@@H]1Oc2ncc(Br)cc2C(=O)N([C@H](C)CO)C[C@@H]1C	-3.0%	-1.1%	-18.6%	-33.6*	0.1%	-5.0%
Cc1nn(C)c2ncc(C(=O)c3ccccc3O)cc12	0.1%	4.1%	-11.8%	-3.8	0.6%	0.9%
